Experimental findings from PubChem BioAssay AID1851 (National Center for Advancing Translational Sciences (NCATS), 2009) are described below.

Hit rate of the full screen: of about 16,000 compounds, about 4,000 (25%) were called active. Inconclusive results (about 26%) are left out. Only a sample is shown. Values without a mark were called inactive. Calls come from the whole dose curve; as a rule, active = well fitted curve in the direction sought with a large enough effect; inconclusive = small, poorly fitted or top-dose-only effect, or effect the other way; inactive = no such curve, though single readings can be large or run the other way.
% is set by controls: 0 for no effect and ±100 for the full control effect.

Chain of Cytochrome P450 2C9 (Homo sapiens) (P11712 whole entry, looked up): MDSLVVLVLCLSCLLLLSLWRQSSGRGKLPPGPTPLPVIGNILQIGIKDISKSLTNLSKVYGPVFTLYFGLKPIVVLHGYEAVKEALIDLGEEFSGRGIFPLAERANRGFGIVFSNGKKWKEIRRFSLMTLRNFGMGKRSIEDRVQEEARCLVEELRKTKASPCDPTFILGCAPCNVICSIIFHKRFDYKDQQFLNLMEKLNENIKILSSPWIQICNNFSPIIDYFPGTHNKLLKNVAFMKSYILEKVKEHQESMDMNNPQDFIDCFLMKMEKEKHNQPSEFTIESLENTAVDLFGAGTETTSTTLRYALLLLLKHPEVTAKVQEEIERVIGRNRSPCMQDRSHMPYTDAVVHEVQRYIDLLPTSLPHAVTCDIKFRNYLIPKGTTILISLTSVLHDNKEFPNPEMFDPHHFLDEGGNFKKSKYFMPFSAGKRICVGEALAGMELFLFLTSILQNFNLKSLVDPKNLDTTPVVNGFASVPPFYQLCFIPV

This assay addresses Cytochrome P450 2C9 (Homo sapiens) (UniProt P11712). Kind of assay: Cytochrome panel assay with activity outcomes. The conditions noted are these: recombinant CYP, pro-luciferin dealkylation, luminescence, p450-cyp2c9; series mostly up to 57.1 µM.
Broadly, the AC50 is the concentration giving half of the maximal activity seen. As to `COc1cc(CNCCc2ccccc2)ccc1OCC(=O)NC(C)(C)C`, the AC50 entry is “inactive”.
With `CCOC(=O)N/N=C/c1ccc(C)o1`, the AC50 result was “inactive”.
For the compound `Cc1c(NC(=O)CN2C(=O)C3C4C=CC(C4)C3C2=O)c(=O)n(-c2ccccc2)n1C` (configuration not stated), the AC50 entry is “inactive”.
With `CN(C)CC(O)COc1ccc(C(C)(C)c2ccc(OCC(O)CN(C)C)cc2)cc1` (configuration not stated), the AC50 entry was “inactive”.
On to `COc1cccc([C@@H]2Oc3ccc(OC)cc3C(=O)[C@H]2O)c1`, for which the activity, negative = inhibition is -9.12% [at 11.4 µM].
For the compound `CN(C)CC(O)COc1cccc(OCC(O)CN(C)C)c1` (configuration not stated), the AC50 entry is “inactive”.
On to `c1ccc(CCNCc2ccco2)nc1`, for which the activity, negative = inhibition is 0.412% [at 11.4 µM].
As to `Cc1c2cnccc2c(C)c2c1c1ccccc1n2CCOC(=O)c1ccccc1`, the concentration at half-maximal activity (AC50) was 3.16 µM (active).
Take `Cc1ccc2nc(N3CCN(S(=O)(=O)c4ccc5c(c4)OCCO5)CC3)c(C#N)cc2c1`: the AC50 is 2.82 µM (active).
As to `Cc1ccc(OCC(=O)NNC(=O)CCc2ccccc2)cc1`, the AC50 result is “inactive”.
Turning to `CN1CCN(c2ncc3nc(-c4cn(C)c5ccccc45)c(=O)n(CCc4ccccc4)c3n2)CC1`, the AC50 entry was “inactive”.
The same measure, in the same setting: under `Cc1c(OC(=O)c2ccc([N+](=O)[O-])cc2)c2c(c[n+]1C)COC(C)(C)OC2` stands “inactive”.
Regarding `CC(C)C(O)(C(C)C)C(C)C`, the activity, negative = inhibition is -0.763% [at 11.4 µM].
Still for that read-out and setting: for `NC(=S)SCCC(=O)O` the value was -6.98% [at 11.4 µM].
Turning to `COc1cccc(-c2nc(NCc3ccccc3)c3ccccc3n2)c1`, the AC50 is 1.26 µM (active).
As to `Cc1ccccc1-c1cncnc1Nc1ccccc1`, the activity, negative = inhibition was -13.5% [at 2.29 µM].
With `CCCNC(=O)N1N=C(c2ccc(N)cc2)c2cc3c(cc2[C@H]1C)OCO3`, the AC50 result is “inactive”.
For the compound `CCOC(=O)N1CCN(S(=O)(=O)c2ccc(C(=O)Nc3ccc(F)cc3F)cc2)CC1`, the AC50 was 15.8 µM (active).
Take `CCCN(CCc1ccccc1)[C@H]1CCc2c(O)cccc2C1`: the AC50 entry was “inactive”.
With `Nc1[nH]nc2nc3ccccc3nc12`, the AC50 was 2 µM (active).
For the compound `C/C(CCN1CCCc2nc(C)c(C)cc21)=N\OC[C@@H](C)[C@H](OCc1ccccc1)C(C)C`, the activity, negative = inhibition is 24.5% [at 11.4 µM].
For `CCOc1ccc2ccccc2c1C(=O)N[C@@H]1C(=O)N2[C@@H]1SC(C)(C)[C@@H]2C(=O)O`, the AC50 result was “inactive”.
Regarding `O=C1CC[C@H](N2C(=O)c3ccccc3C2=O)C(=O)N1`, the AC50 result is “inactive”.
Same read-out and setting: under `O=C1NCCCC1C(=O)Nc1ccccc1C(F)(F)F` (configuration not stated) stands “inactive”; under `Cc1ccc(CSc2nnc(-c3ccncc3)n2CC2CCCO2)cc1` (configuration not stated), 15.8 µM (active); under `COc1ccc(NC(=O)N2CCCC3(CCN(C(=O)c4cnccn4)CC3)C2)cc1`, “inactive”.
Turning to `Cn1cccc1C(=O)N1CCC2(CCN(Cc3ccccc3)CC2)CC1`, the AC50 result is “inactive”.
As for `COc1ccccc1C(=O)N/C(=C/c1ccc(Br)cc1)C(=O)NCC(=O)O`, the AC50 was 15.8 µM (active).
In the case of `N[C@H](C(=O)O)[C@H](OCc1ccccc1)C(=O)O`, the AC50 is 10 µM (active).
Regarding `CC(=O)OC[C@H]1O[C@@H](O/N=C\[C@@H](C)[C@H](OCc2ccccc2)C(C)C)[C@H](OC(C)=O)[C@@H](OC(C)=O)[C@H]1OC(C)=O`, the activity, negative = inhibition was 1.31% [at 11.4 µM].
As to `CS(=O)(=O)N1CCC[C@@]2(CCN(C(=O)Nc3cccc(C#N)c3)C2)C1`, the AC50 result is “inactive”.
For the compound `COc1ccc2[nH]cc(C=O)c2c1`, the AC50 entry was “inactive”.
Same read-out and setting: for `C[n+]1cc2c3c(ccc2c2ccc4cc5c(cc4c21)OCO5)OCO3` the value was “inactive”; for `O=C1S/C(=C/c2ccc(N3CCOCC3)o2)C(=O)N1Cc1ccc(F)cc1`, “inactive”; for `O=c1c(CCc2ccccc2)nc2cncnc2n1Cc1ccc(F)cc1`, 7.94 µM (active).
On to `O=C(O)C1CC2(C1)CC(C(=O)O)C2` (configuration not stated), for which the activity, negative = inhibition is -3% [at 11.4 µM].
With `CNC(=O)[C@H]1O[C@H](n2cnc3c(NCc4cccc(I)c4)ncnc32)[C@@H](O)[C@@H]1O`, the AC50 entry was “inactive”.
The same measure, in the same setting: under `C[C@@H]1O[C@H](O[C@@H]2[C@H](C)O[C@H](O[C@@H]3[C@H](C)O[C@H](O[C@H]4CC[C@]5(C)[C@@H](CC[C@@H]6[C@H]5C[C@@H](O)[C@]5(C)[C@@H](C7=CC(=O)OC7)CC[C@]65O)C4)C[C@@H]3O)C[C@@H]2O)C[C@H](O)[C@@H]1O` stands “inactive”; under `CC(C)CCn1c(Oc2ccccc2Cl)nc2c1c(=O)n(C)c(=O)n2C`, 1 µM (active); under `Fc1ccc(-c2[nH]ncc2-c2nnnn2-c2ccccc2)c(F)c1`, 7.94 µM (active).
`Cc1cc(NC(=O)C2=C(O)c3ccccc3S(=O)(=O)N2C)no1`: the AC50 entry was “inactive”.
Consider `OC[C@@H]1O[C@H](n2cnc3c(/C=C(\O)c4ccccc4)ncnc32)[C@H](O)[C@@H]1O`, for which the activity, negative = inhibition is 0.392% [at 11.4 µM].
Consider `O=C(Nc1ccccc1)N1CC2(CCN(C(=O)c3cnccn3)CC2)C1`, for which the AC50 entry was “inactive”.
Regarding `O=C1C2[C@@H](c3ccccc3)N[C@@H](c3ccccc3)C1[C@H](c1ccccc1)N[C@H]2c1ccccc1`, the activity, negative = inhibition is -3.9% [at 11.4 µM].
On the same count and under the same terms, for `CO[C@@H]1COC(=O)C/C=C\[C@@H](C)[C@H](OC)COC(=O)[C@H](COCc2ccccc2)NC(=O)C/C=C\[C@H]1C` the value was 3.17% [at 11.4 µM].
For the compound `COCCNc1nc(-c2cccc(OC)c2)nc2ccccc12`, the activity, negative = inhibition is -26.4% [at 2.29 µM].
Consider `O=C(c1cc(C(F)(F)F)cc(C(F)(F)F)c1)N1CCC2(CC1)CCN(c1ccccn1)CC2`, for which the AC50 entry was “inactive”.
For `CN(C)C(=O)c1ccc(-c2cc(NCc3cccnc3)ncn2)cc1`, the activity, negative = inhibition was 17.1% [at 2.29 µM].
Turning to `CCN1C(=O)[C@H]2[C@H]3[C@H](O)[C@H](O)C/C(=N/O[C@@H]4O[C@H](COC(C)=O)[C@@H](OC(C)=O)[C@H](OC(C)=O)[C@H]4OC(C)=O)[C@@H]3CC[C@@H]2C1=O`, the activity, negative = inhibition is -1.58% [at 11.4 µM].
Consider `c1csc(CNc2ncnc3ccc(-c4ccoc4)cc23)c1`, for which the activity, negative = inhibition is 0.0121% [at 2.29 µM].
For the compound `COc1ccc(C(C(=O)NC2CCCC2)N(Cc2ccc(F)cc2)C(=O)c2ccn[nH]2)cc1OC` (configuration not stated), the AC50 result is “inactive”.
In the case of `CC(C)NC(=O)c1ccc2c(=O)n(Cc3ccco3)c(=S)[nH]c2c1`, the AC50 result was “inactive”.
The same measure, in the same setting: for `CCOC(=O)C1=C(CSc2nc3ccccc3s2)NC(=O)NC1c1cc(C)ccc1C` (configuration not stated) the value was 3.55 µM (active); for `COCC(=O)N1CCC2(CC1)CCN(C(=O)Nc1cccc(F)c1)CC2`, “inactive”.
With `COc1cccc(CNc2ccc(F)c(Cl)c2)c1O`, the AC50 is 2.82 µM (active).
In the case of `CCON=C1C(C)(C)C(C)(C)C(C)(C)C1(C)C`, the activity, negative = inhibition was 4.67% [at 11.4 µM].
As for `CC(=O)N1CCC[C@@]2(CCN(c3ccccc3)C2)C1`, the AC50 entry was “inactive”.
Regarding `CC(C)CC(C(=O)NCC1CCCO1)N(C(=O)Cn1nnc(-c2ccc(F)cc2)n1)c1ccccc1F` (configuration not stated), the AC50 is 11.2 µM (active).
Same read-out and setting: under `O=C(O)c1cc(=O)c2c(Cl)cc(Cl)cc2[nH]1` stands “inactive”; under `Cc1ccc(C2CC2C(=O)NN)cc1` (configuration not stated), 14.1 µM (active).
Turning to `CCCCCCC1CC(C)(/C(C)=N/NC(N)=O)OC1=O` (configuration not stated), the AC50 is 22.4 µM (active).
In the case of `COC(=O)[C@@]1(Cc2ccccc2)[C@H]2c3cc(C(=O)N4CCCC4)n(Cc4ccccn4)c3C[C@H]2CN1C(=O)c1ccccc1`, the AC50 is 0.2 µM (active).
Regarding `N[C@@H](C(=O)O)c1ccc(C(=O)O)cc1`, the AC50 result was “inactive”.
As to `CCOC(=O)c1c(C)oc2c1cc(O)c1ccccc12`, the AC50 is 1.12 µM (active).
Take `Nc1nc(SCC(=O)Nc2ccccc2Sc2ccc(Cl)cc2)n[nH]1`: the AC50 is 1 µM (active).
In the case of `O=C(O)[C@H]([C@H]1NCCS1)N1Cc2ccccc2C1`, the activity, negative = inhibition is 1.08% [at 11.4 µM].
On to `CCN1C(=O)[C@H]2[C@H]3[C@H](O)[C@H](O)C/C(=N/O[C@@H]4O[C@@H](COC(C)=O)[C@@H](OC(C)=O)[C@@H](OC(C)=O)[C@H]4OC(C)=O)[C@@H]3CC[C@@H]2C1=O`, for which the activity, negative = inhibition is 19.4% [at 11.4 µM].
As for `Nc1ncnc2c1cnn2-c1ccccc1`, the AC50 result is “inactive”.
In the case of `O=C(NC1CCCCC1)c1sc(=S)n2c1[nH]c(=O)c1ccccc12`, the AC50 was 0.2 µM (active).
For `O=S(=O)(c1cccc(-c2nnc(-c3ccc(Br)cc3)o2)c1)N1CCCCCC1`, the half-maximal activity concentration (AC50) is 5.01 µM (active).
In the case of `COc1cc(C(=O)Nc2ccc3c(c2)OCCO3)c(-n2cnnn2)cc1OC`, the AC50 result is “inactive”.
Still for that read-out and setting: under `NC(=O)c1ccc(-c2nc(-c3ccc4c(c3)OCO4)c(-c3ccccn3)[nH]2)cc1` stands “inactive”; under `CCCCCCCC/C=C\CCCCCCCC(=O)NCCc1ccc(O)c(O)c1`, 1.58 µM (active).
On to `Cc1ccccc1-c1ccc2ncnc(N3CCN(C)CC3)c2c1`, for which the activity, negative = inhibition is 20.6% [at 2.29 µM].
Regarding `O=C(c1cccc(F)c1)N1CCC2(CC1)CN(c1ccncc1)C2`, the AC50 is 5.01 µM (active).
Same read-out and setting: for `COc1ccc2[nH]cc(CCNc3ncnc4ccc(-c5cccnc5)cc34)c2c1` the value was 1 µM (active).
Regarding `N[C@@H](CSS(=O)(=O)O)C(=O)O`, the AC50 was 12.6 µM (active).
Same read-out and setting: for `CCOC(=O)N1CCN(C(=O)c2ccc3c(=O)n(-c4ccc(OC)cc4)c(=S)[nH]c3c2)CC1` the value was “inactive”.
Take `Cn1cc(-c2nc3cncnc3n(Cc3ccc(F)cc3)c2=O)c2ccccc21`: the AC50 result is “inactive”.
Still for that read-out and setting: under `CCCCCn1c(=O)c(C(=O)c2ccccc2)nc2ccccc21` stands 14.1 µM (active); under `CC1CC(C)CN(CCCNC(=O)C2CCCN(c3nnc(N4CCCC4=O)s3)C2)C1` (configuration not stated), “inactive”.
The same measure, in the same setting: for `O=C1CC(c2ccc(F)cc2)Cc2nc(NCC3CCCO3)ncc21` (configuration not stated) the value was 12.6 µM (active); for `NC(=O)c1cc[n+](CC2=C(C(=O)O)N3C(=O)[C@@H](NC(=O)[C@H](c4ccccc4)S(=O)(=O)[O-])[C@@H]3SC2)cc1`, “inactive”.
Same read-out and setting: for `CC(C)CN1CC[C@@]2(CCCN(C(=O)c3cnccn3)C2)C1` the value was “inactive”.
In the case of `O=C(CN1CCN(Cc2ccccc2)CC1)N1CCCc2c1c(=O)oc1ccc(O)cc21`, the AC50 is 20 µM (active).
In the case of `COc1nc(OCCNC(C)=O)nc(N(C)C)n1`, the AC50 result was “inactive”.
With `O=C(N/N=C/c1cccc(Oc2ccccc2)c1)c1cccc(Br)c1`, the AC50 is 7.08 µM (active).
